Results on 22 sequences are retold here after the OligoGym collection.
Also: reference of the scale not given here.

For one experiment, the target named is CAMSAP1L1. The experiment can be described thus: pooled miR-30 sensor sort-seq; sequence = guide strand. Conditions: shRNA.
Take TTCACCACTTCAAACCACCAGA: the sensor-assay potency score (higher = more potent) was -0.595.
In turn, TTTTGCAGCATCACTCTTGAGA yielded a sensor-assay potency score (higher = more potent) of -0.108.
Consider TTCTGCTTTTTGATCATCCTTA, for which the sensor-assay potency score (higher = more potent) was -0.157.
TACTGTATCCATATCTTCCATT yielded a sensor-assay potency score (higher = more potent) of -0.745.
Turning to TTATCCAGTACATGACAGCGTC, the sensor-assay potency score (higher = more potent) is -0.641.
Same read-out and setting: under TTGATTTCTTCAGTTTCTGGGC stands -0.439; under TACTTTTTCTATACTGACCATT, -0.4.
On to TTCAACAGGTACATCAGCCTTT, for which the sensor-assay potency score (higher = more potent) is 0.426.
Sequence TTGTTCATGACAACAGAGCTTA had a sensor-assay potency score (higher = more potent) of 0.195.
TACACTCTCGTTATCACCCGTG: the sensor-assay potency score (higher = more potent) stood at 0.34.
The same measure, in the same setting: to TTGTATTATGTGCTTATTGGAT belongs -0.942.

The next experiment has as its target CAPNS2. The experiment is described as above. The conditions noted are these: shRNA.
The sequence TATACTGAGCTGCTGCAGCCTC showed a sensor-assay potency score (higher = more potent) of -0.467.
Still for that read-out and setting: to TAAAATCCATATCTCCATCTTC belongs -0.0154; to TCTATCTCTATCCAGAGACTTG, -1.33.
For TTTGTGCTTAGAAAGGACTTTG, the sensor-assay potency score (higher = more potent) is -0.468.
Same read-out and setting: under TTGATAGACACTTGAATCAGGC stands -0.108; under TAGACACTTGAATCAGGCCATC, -1.43; under ATGACAGACACAATGCTCCGGC, -0.17.
Same read-out and setting: under TATCTCCATCTTCATTAGCATA stands -1.87.
Same read-out and setting: under TTTGTTGAGAATATTCATCAGA stands -0.0355.
Take TAAAATTCACAATTCCTCCAAC: the sensor-assay potency score (higher = more potent) was -0.361.
As for TAATTCAGCAGTAAAAGGCAGC, the sensor-assay potency score (higher = more potent) was -0.377.
